D2 PAM-1 – positive allosteric modulators of human D2 dopamine receptor; DiscoveRx D2 beta-arrestin cells, luminescence, 90 min; 100% = 57 uM dopamine signal; potentiation, % (concentration not given with the values); 360,000 compounds, 0.23% hits; AID 624464; in the data active means potentiation above about 50%; inconclusive means mostly about 30% to 49%
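PathHunter beta-arrestin assay in DiscoveRx D2 cells. Compounds were added with an EC20 of dopamine (50 nM final) for 90 min at 37 deg C. Luminescence was read 1 h after detection reagent, with 57 uM dopamine as the EC100 control.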
D2 antagonist – antagonizes the human D2 dopamine receptor; AID 485344; HEK293 TREx D2 cells, calcium flux, dopamine EC80; inhibition, % at 10 µM; 340,000 compounds, 2% hits; P14416; in the data active means inhibition above about 30%; inactive means below that, where a call was filed; further: 0% is about no effect
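Read-out: kinetic calcium fluorescence (1 cycle/s) in inducible HEK293 T-REx D2 cells after an EC80 dopamine addition that followed 180 s compound preincubation. Loss of the dopamine response indicates antagonism.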
D2 ag-1 – agonists of human D2 dopamine receptor (beta-arrestin). P14416. DiscoveRx PathHunter D2 beta-arrestin, luminescence, 90 min; 100% = 57 uM dopamine signal. activation, % (test concentration not listed). 360,000 compounds, 0.084% hits. AID 624465; in the data active means activation above about 40%; inconclusive means between about 15% and that limit
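Agonist mode: compounds alone added to overnight-plated D2 PathHunter cells for 90 min at 37 C, with 57 uM final dopamine (EC100) defining full response. Beta-arrestin recruitment detected by chemiluminescent reagent, read after 1 h at ambient temperature.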
D2 ag-2 – D2 dopamine receptor (human) agonism; HEK293 T-REx D2 cells, calcium flux agonist mode; P14416; activation, % at 2 µM; 340,000 compounds, 0.53% hits;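 active means activation over 3 SD above normal in the single-dose calcium agonist read, cut at about 30% in these data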; further: 0% is about no effect
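Tetracycline-induced HEK293 T-REx cells with force-coupled D2 receptor, plated overnight at 30 C, loaded with no-wash calcium dye. After a 10 s baseline, compound was pin-added and calcium flux read kinetically for 180 s; calcium rises flagged agonists.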
D2 PAM-2 – positive allosteric modulators of human D2 dopamine receptor; P14416; HEK293 T-REx D2, calcium flux, EC20 dopamine potentiation; potentiation, % at 10 µM; 340,000 compounds, 0.34% hits;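 active means potentiation over 3 SD above the plate norm, cut at about 30% in these data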; further: 0% is about no effect
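Cells plated with tetracycline inducer and held overnight at 30 C; calcium dye loaded 30–90 min at room temperature; baseline taken, compound added and read 180 s; EC20 dopamine then added and read 180 s.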
D3 arrestin ag – confirmation of human D3 dopamine receptor agonists, beta-arrestin | shares compounds with D2 ag-2 | DiscoveRx D3 beta-arrestin cells, luminescence, 90 min | Potency, µM (series often up to 76.9 µM), for the others: top-dose activation, hits mostly activators | 2,300 compounds, 4% hits | AID 720506;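 further: potency means the concentration at half of the fitted maximal effect; 100% = dopamine control response; nearly all actives have a fitted effect of over 70% in size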
Target sequence (P35462 whole entry, looked up): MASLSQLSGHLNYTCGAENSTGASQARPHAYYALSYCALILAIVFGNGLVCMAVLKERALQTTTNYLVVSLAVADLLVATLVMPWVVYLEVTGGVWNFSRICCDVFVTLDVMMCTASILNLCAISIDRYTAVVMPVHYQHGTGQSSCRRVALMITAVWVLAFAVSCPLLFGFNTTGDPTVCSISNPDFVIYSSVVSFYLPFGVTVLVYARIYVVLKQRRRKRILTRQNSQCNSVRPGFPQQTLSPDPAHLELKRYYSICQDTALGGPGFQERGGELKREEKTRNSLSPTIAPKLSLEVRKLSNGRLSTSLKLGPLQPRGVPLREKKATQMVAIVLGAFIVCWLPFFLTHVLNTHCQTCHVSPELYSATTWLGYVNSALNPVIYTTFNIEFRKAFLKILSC
D2 ag-3 – D2 receptor agonism, beta-arrestin counterscreen; shares compounds with D2 ag-2; DiscoveRx PathHunter D2 beta-arrestin, luminescence, 90 min; response scale: percent relative to full dopamine signal; Potency, µM (series often up to 76.9 µM), for the others: top-dose activation, usual class: activators; 2,300 compounds, 5.9% hits; further: potency means the concentration at half of the fitted maximal effect; % of control where 0% means no effect; nearly all actives have a fitted effect of over 70% in size
The depositor's hits bear a star. Hits are enriched below; roughly 2.4% of the tested compounds scored in any of these assays. Unless noted, the call rests on the fitted dose curve; in most records, active means well fitted activation curve with a large enough effect; inconclusive means small, poorly fitted or top-dose-only effect; inactive means flat fitted curve, though single readings scatter.

For CS(=O)(=O)Nc1ccccc1C(=O)Nc1cc(Cl)cc(Cl)c1 the results were D2 PAM-1 -6, D2 antagonist -1, D2 ag-1 -2, D2 ag-2 7, D2 PAM-2 3, D3 arrestin ag 19% and D2 ag-3 23%.
For Cc1cccc(CC(=O)Nc2cccnc2)c1 the results were D2 PAM-1 -19, D2 antagonist 2, D2 ag-1 0, D2 ag-2 30, D2 PAM-2 1, D3 arrestin ag -11% and D2 ag-3 2%.
O=[N+]([O-])c1ccc(Cl)c(CN2CCN(c3ncccn3)CC2)c1 was read as D2 PAM-1 0, D2 antagonist 33*, D2 ag-1 13, D2 ag-2 9, D2 PAM-2 -7, D3 arrestin ag 10% and D2 ag-3 13%.
Screening O=C(c1ccco1)N1CCN(CC2CC3C=CC2C3)CC1 (stereo not drawn) returned D2 PAM-1 inconclusive, D2 antagonist 84*, D2 ag-1 42*, D2 ag-2 24, D3 arrestin ag inconclusive and D2 ag-3 inconclusive.
For N#Cc1c(NCCN)nc(NCc2ccccc2)c2c1CCN(Cc1ccccc1)C2 the results were D2 PAM-1 2 and D2 ag-1 -1.
Screening Cc1cc(NC(=O)C(=O)NCCN2CCN(C(=O)c3cccs3)CC2)ccc1Br returned D2 PAM-1 -21, D2 antagonist 27, D2 ag-1 0, D2 ag-2 22, D2 PAM-2 -10, D3 arrestin ag 28% and D2 ag-3 6%.
Screening COc1ccccc1N(CC(=O)NCCSCc1ccc(C)cc1)S(=O)(=O)c1ccccc1 returned D2 PAM-1 1, D2 antagonist 25, D2 ag-1 4, D2 ag-2 2, D2 PAM-2 14, D3 arrestin ag -3% and D2 ag-3 6%.
Cc1ccc(NC(=S)c2nc3ccccc3s2)cc1 was read as D2 PAM-1 -8, D2 antagonist -1, D2 ag-1 -4, D2 ag-2 0 and D2 PAM-2 87*.
For COc1ccc(CC2(CO)CCN(Cc3cc4ccccc4o3)CC2)cc1 the results were D2 PAM-1 18, D2 ag-1 62*, D3 arrestin ag inconclusive and D2 ag-3 11µM*.
For Cc1c(C(=O)N2CCN(Cc3ccc4c(c3)OCO4)CC2)sc2ncnc(N3CCN(c4ccccc4F)CC3)c12 the results were D2 PAM-1 7, D2 ag-1 inconclusive, D3 arrestin ag 23% and D2 ag-3 inconclusive.
For O=C(COc1cccc(C(F)(F)F)c1)NNC(=O)Cc1ccc(S(=O)(=O)N2CCOCC2)s1 the results were D2 PAM-1 -6, D2 antagonist 28, D2 ag-1 8, D2 ag-2 0 and D2 PAM-2 -5.
CC1CCN(CCCOc2ccc(OCc3ccccc3)cc2)CC1 was read as D2 PAM-1 -37, D2 antagonist 8, D2 ag-1 -9, D2 ag-2 2 and D2 PAM-2 -18.
CCC(=O)N1c2ccc(S(=O)(=O)NCc3ccc(F)cc3)cc2CC1C (stereo not drawn) was read as D2 ag-2 0 and D2 PAM-2 -17.
Cc1ccc(F)cc1NC(=O)CN1CCN(c2ccccn2)CC1 was read as D2 PAM-1 -9, D2 antagonist 50*, D2 ag-1 inconclusive, D2 ag-2 27, D2 PAM-2 -8, D3 arrestin ag 19% and D2 ag-3 inconclusive.
For Cc1ccc(Nc2nc(N)nc(CN3CCN(c4ccccc4F)CC3)n2)cc1 the results were D2 PAM-1 18, D2 antagonist 78*, D2 ag-1 inconclusive, D2 ag-2 75*, D2 PAM-2 -24, D3 arrestin ag -1% and D2 ag-3 inconclusive.
Screening O=C(Nc1cccc2ccccc12)N1CC=C(c2ccccc2)CC1 returned D2 PAM-1 -2, D2 antagonist -8, D2 ag-1 -1, D2 ag-2 34*, D2 PAM-2 -20, D3 arrestin ag inconclusive and D2 ag-3 19%.
`O=C(O)/C(=C\c1cccc(O)c1)c1ccc(S(=O)(=O)N2CCCC2)s1` gave D2 PAM-1 6, D2 antagonist 42*, D2 ag-1 0, D2 ag-2 25, D2 PAM-2 -5, D3 arrestin ag -5% and D2 ag-3 8%.
Screening CCOC(=O)N1CCC(NCCNC(=O)c2ccco2)CC1 returned D2 PAM-1 12, D2 antagonist 38*, D2 ag-1 -17, D2 ag-2 76*, D2 PAM-2 -24, D3 arrestin ag -1% and D2 ag-3 22%.
Cc1ccc(Cl)cc1NC(=O)Cn1c(=O)oc2cc(S(=O)(=O)N3CCCCCC3)ccc21 was read as D2 ag-2 1 and D2 PAM-2 7.
Screening O=C(c1ccccc1)C1CN(Cc2ccccc2)CCC1(O)c1ccccc1 (stereo not drawn) returned D2 PAM-1 -11, D2 antagonist 45*, D2 ag-1 2, D2 ag-2 65*, D2 PAM-2 -14, D3 arrestin ag -8% and D2 ag-3 4%.
`COCCCNC(=O)CCn1c(=O)c2ccccc2n(CC(=O)Nc2cc(Cl)ccc2OC)c1=O` gave D2 ag-2 -1 and D2 PAM-2 4.
For CN(C)S(=O)(=O)c1cc(NC(=O)CN2CCN(c3ccccc3)CC2)ccc1Cl the results were D2 PAM-1 15, D2 antagonist 64*, D2 ag-1 inconclusive, D2 ag-2 71*, D2 PAM-2 -19, D3 arrestin ag 50µM* and D2 ag-3 inconclusive.
Screening CCOc1ccccc1N1CCN(Cc2ccc(OC)c(OC)c2OC)CC1 returned D2 PAM-1 -20, D2 antagonist 23, D2 ag-1 -1, D2 ag-2 -3 and D2 PAM-2 1.
Screening O=C(O)C1CCCC2CN3CCc4c([nH]c5ccccc45)C3C(O)C21 (stereo not drawn) returned D2 PAM-1 -15, D2 antagonist 57*, D2 ag-1 inconclusive, D2 ag-2 26, D2 PAM-2 -12, D3 arrestin ag -1% and D2 ag-3 inconclusive.
For O=C(NCCCN1CCN(c2cccc(Cl)c2)CC1)c1nc(-c2ccncc2)no1 the results were D2 PAM-1 -15, D2 antagonist 82*, D2 ag-1 9, D2 ag-2 69*, D2 PAM-2 -36, D3 arrestin ag 4% and D2 ag-3 21%.

Bioassay records as filed in PubChem.
